Test results from PubChem BioAssay.
Active and inactive are the calls of the source.

Legend:
[1] = small molecules captured by biotinylated probe aFSTL3 – biochemical, small-molecule microarray, fluorescence 635/667, stem cell growth factor project, primary screen (AID 1064); details: higher = more signal;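 also: measures binding of the biotinylated anti-FSTL3 antibody to printed compounds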
[2] = binders from COS7 lysate, DM2A8 probe, primary screen, torsin A project, cell lysate, small-molecule microarray, fluorescence 635/667 (AID 1065); details: higher = more signal, COS7 lysate expressing mutant human TOR1A
[3] = small molecules captured by biotinylated probe aFGF2 – biochemical, small-molecule microarray, fluorescence 635/667, stem cell growth factor project, primary screen (AID 1067); details: higher = more signal;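 also: measures binding of biotinylated aFGF2 protein to printed compounds on slides; z-score merges feature fluorescence and signal-to-noise across triplicate slides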
[4] = small molecules captured by biotinylated probe aFGF10 – biochemical, small-molecule microarray, fluorescence 635/667, stem cell growth factor project, primary screen (AID 1071); details: higher = more signal;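 also: score merges 667 nm spot intensity and signal to noise from triplicate slides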
[5] = target: Neurogenic locus notch homolog protein 2 (Homo sapiens) (UniProt Q04721); assay: small molecules binding Notch2 protein – biochemical, small-molecule microarray, 635 nm fluorescence, stem cell growth factors, primary screen (AID 1073); details: higher = more signal
[6] = target: Pro-neuregulin-1, membrane-bound isoform (Homo sapiens) (UniProt Q02297); assay: small molecules binding neuregulin-1 protein – biochemical, small-molecule microarray, fluorescence 635/667, psychiatric disease protein project, primary screen (AID 1075); details: NRG1 binding, 635 nm fluorescence, higher = more signal;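 also: score combines 667 nm spot fluorescence with signal to noise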
Pro-neuregulin-1, membrane-bound isoform (Homo sapiens), sequence (Q02297 whole entry, looked up, the tested form may be a part, canonical isoform): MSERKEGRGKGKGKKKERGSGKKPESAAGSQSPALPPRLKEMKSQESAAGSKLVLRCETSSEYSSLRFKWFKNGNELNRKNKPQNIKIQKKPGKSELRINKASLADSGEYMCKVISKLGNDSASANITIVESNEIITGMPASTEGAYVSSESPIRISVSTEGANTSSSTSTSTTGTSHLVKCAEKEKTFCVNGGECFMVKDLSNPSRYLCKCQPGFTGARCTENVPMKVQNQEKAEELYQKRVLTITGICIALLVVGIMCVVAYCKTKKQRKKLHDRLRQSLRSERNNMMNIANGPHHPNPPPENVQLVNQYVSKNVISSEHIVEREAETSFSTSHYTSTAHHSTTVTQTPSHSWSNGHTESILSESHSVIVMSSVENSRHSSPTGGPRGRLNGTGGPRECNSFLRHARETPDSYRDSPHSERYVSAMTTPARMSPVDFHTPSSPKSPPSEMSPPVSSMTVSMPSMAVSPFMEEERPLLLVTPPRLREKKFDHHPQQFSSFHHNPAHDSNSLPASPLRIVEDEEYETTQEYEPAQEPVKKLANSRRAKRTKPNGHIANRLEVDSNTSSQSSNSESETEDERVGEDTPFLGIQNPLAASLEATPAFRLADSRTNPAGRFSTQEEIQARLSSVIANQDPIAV

[7] = test system: Neuregulin-1 EGF-like domain; assay: small molecules binding NRG1 EGF domain – biochemical, small-molecule microarray, 635 nm fluorescence, primary screen (AID 1081); details: higher = more signal;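 also: binding of the protein to compounds printed on small-molecule microarray slides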
[8] = FRG1 expression reporter modulators in myotubes – cell-based, C2C12 myotubes, firefly/Renilla luciferase, luminescence, FRG1 inhibition for FSHD, primary screen (AID 1084); details: FRG1 promoter luciferase, higher = more signal, called active from +8 up or from −8 down
[9] = small molecules captured by biotinylated probe aFST – biochemical, small-molecule microarray, fluorescence 635/667, stem cell growth factor project, primary screen (AID 1086); details: higher = more signal;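 also: score merges 667 nm fluorescence with signal-to-noise of each printed compound spot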
[10] = binders of probe aHhip on microarray, primary screen, stem cell growth factor project, biochemical, small-molecule microarray, fluorescence 635/667 (AID 1087); details: higher = more signal;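 also: score merges spot fluorescence at 667nm with spot signal to noise ratio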
[11] = test system: PRMT1 (protein arginine N-methyltransferase 1); assay: small molecules binding arginine methyltransferase PRMT1 – biochemical, small-molecule microarray, 635 nm fluorescence, primary screen (AID 1088); details: higher = more signal;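 also: binding of Prmt1 protein to compounds spotted on small-molecule microarray slides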
[12] = growth effects on S. cerevisiae YJM789 – YJM789 clinical isolate, OD600, 24 h, basal, primary screen (AID 1089); details: higher = more signal, called active from +8 up or from −8 down;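 also: growth of clinical yeast isolate S. cerevisiae YJM 789 seeded 1000 cells per well; test concentration not given here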
[13] = S. pombe growth modifiers, basal conditions – strain 972, OD600, 24 h, no modulator, primary screen (AID 1090);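 also: basal condition with compound alone and no growth modifier present; test concentration not given here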; details: S. pombe 972 growth, higher = more signal, called active from +8 up or from −8 down
[14] = budding yeast growth modifiers under rapamycin – strain BY4716, OD600, 96 h, primary screen (AID 1091); also: test concentration not given here; details: S. cerevisiae BY4716 + rapamycin, higher = more signal, called active from +8 up or from −8 down
[15] = target: Torsin-1A-interacting protein 2 (Homo sapiens) (UniProt Q8NFQ8); assay: small molecules binding lysate-expressed LULL1 – cell lysate, human LULL1 lysate, 635/667 nm fluorescence, primary screen (AID 1092); details: small-molecule microarray, hLULL1 lysate binding, 635 nm fluorescence; higher = more signal;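 also: probe is lysate of COS7 cells overexpressing human LULL1; score merges per-feature 667 nm fluorescence with signal-to-noise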
Torsin-1A-interacting protein 2 (Homo sapiens), sequence (Q8NFQ8 whole entry, looked up): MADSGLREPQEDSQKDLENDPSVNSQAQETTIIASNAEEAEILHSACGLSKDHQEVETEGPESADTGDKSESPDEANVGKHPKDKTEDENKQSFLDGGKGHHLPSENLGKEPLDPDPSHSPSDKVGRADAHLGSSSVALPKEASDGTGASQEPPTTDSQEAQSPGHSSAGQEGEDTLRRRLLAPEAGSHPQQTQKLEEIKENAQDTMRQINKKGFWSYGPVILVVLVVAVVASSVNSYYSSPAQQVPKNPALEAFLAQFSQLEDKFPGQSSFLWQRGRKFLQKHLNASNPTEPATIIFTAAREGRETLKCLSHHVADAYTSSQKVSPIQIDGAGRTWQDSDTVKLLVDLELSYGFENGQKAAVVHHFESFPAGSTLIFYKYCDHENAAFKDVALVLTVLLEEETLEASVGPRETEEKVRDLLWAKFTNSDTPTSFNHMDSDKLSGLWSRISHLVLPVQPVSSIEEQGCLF

[16] = optical density change of DRC41 E. coli – strain DRC41, OD650, 24 h, E. coli filamentation project, primary screen (AID 1093);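 also: MC1000 strain lacking acrAB efflux and sulA so SOS filamentation is blocked; test concentration not given here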; details: E. coli DRC41 growth, higher = more signal, called active from +8 up or from −8 down
[17] = probe aLefty2 binding to arrayed compounds – biochemical, biotinylated probe, 635/667 nm fluorescence, primary screen (AID 1094); details: small-molecule microarray, higher = more signal;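 also: score merges spot fluorescence near 667 nm with spot signal-to-noise ratio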
[18] = test system: Noggin (protein binding on small-molecule microarray); assay: small molecules binding Noggin protein – biochemical, 635/667 nm fluorescence, primary screen (AID 1095); details: 635 nm fluorescence, higher = more signal;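 also: score merges 667 nm feature fluorescence with signal to noise over triplicate slides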
[19] = target: Neurogenic locus notch homolog protein 3 (Homo sapiens) (UniProt Q9UM47); assay: small molecules binding NOTCH3 protein – biochemical, 635/667 nm fluorescence, primary screen (AID 1096); details: small-molecule microarray, 635 nm fluorescence, higher = more signal
Neurogenic locus notch homolog protein 3 (Homo sapiens), sequence (Q9UM47 whole entry, looked up): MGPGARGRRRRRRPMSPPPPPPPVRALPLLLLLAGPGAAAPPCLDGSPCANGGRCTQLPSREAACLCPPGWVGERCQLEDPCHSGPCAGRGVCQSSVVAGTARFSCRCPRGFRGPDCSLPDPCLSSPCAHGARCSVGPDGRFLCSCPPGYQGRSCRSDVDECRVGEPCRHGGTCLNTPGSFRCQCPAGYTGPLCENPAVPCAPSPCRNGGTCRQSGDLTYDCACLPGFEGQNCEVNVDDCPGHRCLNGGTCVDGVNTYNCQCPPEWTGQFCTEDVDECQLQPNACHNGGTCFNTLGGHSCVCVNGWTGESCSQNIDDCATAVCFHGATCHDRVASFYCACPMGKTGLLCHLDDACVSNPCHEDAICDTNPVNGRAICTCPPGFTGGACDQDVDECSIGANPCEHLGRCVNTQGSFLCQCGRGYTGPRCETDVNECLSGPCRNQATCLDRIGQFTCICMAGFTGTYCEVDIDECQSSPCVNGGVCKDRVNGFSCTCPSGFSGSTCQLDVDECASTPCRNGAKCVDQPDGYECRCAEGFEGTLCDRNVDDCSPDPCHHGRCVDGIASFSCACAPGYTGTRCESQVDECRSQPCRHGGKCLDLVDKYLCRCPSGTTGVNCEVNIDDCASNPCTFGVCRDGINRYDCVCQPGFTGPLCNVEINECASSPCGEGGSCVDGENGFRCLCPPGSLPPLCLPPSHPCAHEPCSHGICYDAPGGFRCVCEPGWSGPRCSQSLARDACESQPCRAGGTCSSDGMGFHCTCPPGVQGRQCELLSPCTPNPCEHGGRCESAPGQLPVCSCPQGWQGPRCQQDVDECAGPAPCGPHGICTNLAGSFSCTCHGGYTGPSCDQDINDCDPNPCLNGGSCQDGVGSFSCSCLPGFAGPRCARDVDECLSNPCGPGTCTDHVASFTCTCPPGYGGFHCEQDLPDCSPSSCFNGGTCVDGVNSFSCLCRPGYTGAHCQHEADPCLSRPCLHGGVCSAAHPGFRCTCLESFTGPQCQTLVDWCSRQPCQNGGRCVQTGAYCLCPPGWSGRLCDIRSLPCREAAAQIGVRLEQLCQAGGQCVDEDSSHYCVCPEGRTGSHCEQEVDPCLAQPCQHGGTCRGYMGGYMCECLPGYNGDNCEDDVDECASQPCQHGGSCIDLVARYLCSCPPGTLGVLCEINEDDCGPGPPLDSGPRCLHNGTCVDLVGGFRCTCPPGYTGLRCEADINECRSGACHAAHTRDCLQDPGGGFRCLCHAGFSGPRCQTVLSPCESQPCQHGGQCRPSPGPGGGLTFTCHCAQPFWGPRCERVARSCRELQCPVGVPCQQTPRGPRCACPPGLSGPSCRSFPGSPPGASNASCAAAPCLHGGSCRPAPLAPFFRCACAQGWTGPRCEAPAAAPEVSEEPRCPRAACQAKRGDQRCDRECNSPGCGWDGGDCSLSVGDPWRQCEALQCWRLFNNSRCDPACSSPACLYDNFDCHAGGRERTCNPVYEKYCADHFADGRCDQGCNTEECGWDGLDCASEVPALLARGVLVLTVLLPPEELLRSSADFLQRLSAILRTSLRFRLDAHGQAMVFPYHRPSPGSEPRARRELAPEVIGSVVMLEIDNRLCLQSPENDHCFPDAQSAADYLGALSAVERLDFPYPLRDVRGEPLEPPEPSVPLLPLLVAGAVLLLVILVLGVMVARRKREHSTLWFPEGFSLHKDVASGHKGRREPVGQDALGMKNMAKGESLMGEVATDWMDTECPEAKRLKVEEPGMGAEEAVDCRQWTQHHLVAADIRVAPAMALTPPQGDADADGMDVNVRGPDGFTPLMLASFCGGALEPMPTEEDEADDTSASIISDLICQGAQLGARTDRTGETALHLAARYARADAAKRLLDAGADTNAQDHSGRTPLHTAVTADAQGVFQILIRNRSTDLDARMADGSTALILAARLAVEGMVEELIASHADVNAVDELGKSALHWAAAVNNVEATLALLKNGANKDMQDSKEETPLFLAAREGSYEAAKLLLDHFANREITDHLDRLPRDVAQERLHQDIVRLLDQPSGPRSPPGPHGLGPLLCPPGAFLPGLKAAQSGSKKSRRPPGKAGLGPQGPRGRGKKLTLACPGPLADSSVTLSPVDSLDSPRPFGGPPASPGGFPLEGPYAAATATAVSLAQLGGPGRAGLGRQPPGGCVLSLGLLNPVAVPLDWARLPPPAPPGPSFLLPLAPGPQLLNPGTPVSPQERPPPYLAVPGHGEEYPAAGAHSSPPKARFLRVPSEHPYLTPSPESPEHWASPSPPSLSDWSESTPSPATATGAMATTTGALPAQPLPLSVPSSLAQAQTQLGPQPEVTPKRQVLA

[20] = probe aEGFR binding to arrayed compounds – biochemical, biotinylated probe, 635/667 nm fluorescence, primary screen (AID 1097); details: small-molecule microarray, higher = more signal;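 also: probe is a biotinylated anti-EGFR antibody binding compounds printed on slides; score combines fluorescence near 667 nm and signal to noise of each spot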

Row | Compound | composite z-score [1] | composite z-score [2] | composite z-score [3] | composite z-score [4] | composite z-score [5] | composite z-score [6] | composite z-score [7] | z-score [8] | composite z-score [9] | composite z-score [10] | composite z-score [11] | z-score [12] | z-score [13] | z-score [14] | composite z-score [15] | z-score [16] | composite z-score [17] | composite z-score [18] | composite z-score [19] | composite z-score [20]
1 | O=C1c2ccccc2C(=O)c2cc([C@H]3Oc4ccccc4S(=O)(=O)N4CCC[C@@H]34)ccc21 | 0.238 | -0.845 | -0.128 | -0.639 | -1.09 | -0.926 | -1.64 | -0.933 (inactive) | -0.167 | -0.353 | -1.02 | -1.31 (inactive) | -1.33 (inactive) | -0.462 (inactive) | -0.629 | 2.81 (inactive) | -0.276 | -0.566 | -0.259 | -0.196
2 | CCOC(=O)C[C@H]1[C@H](OC(=O)c2ccc(C(=O)c3ccccc3)cc2)[C@@H](NC(=O)Cc2ccc(OC)cc2)c2cc(OCCCO)ccc2N1C(=O)Cc1ccc(OC)cc1 | 0.0476 | 0.346 | 0.007 | 0.35 | 0.903 | 0.752 | 0.668 | -1.22 (inactive) | 0.971 | -0.132 | 1.21 | -0.574 (inactive) | -1.42 (inactive) | -0.914 (inactive) | 1.66 | 1.78 (inactive) | 0.0673 | 0.22 | 1.13 | -0.0131
3 | COCCOC(=O)N1C(=O)[C@@]2(c3cc(C#CCNC(N)=O)ccc31)[C@H](C(=O)NC[C@H](O)c1ccccc1)[C@H]1C(=O)O[C@H](c3ccccc3)[C@H](c3ccccc3)N1[C@@H]2c1ccc(O)cc1 | 0.464 | 0.256 | -0.031 | 0.462 | -0.26 | 0.8 | 0.442 | 0.803 (inactive) | 0.24 | -0.191 | 1.54 | -0.124 (inactive) | -2.42 (inactive) | 0.893 (inactive) | 1.5 | 2 (inactive) | -0.104 | 0.737 | 0.698 | -0.132
4 | C/C=C/[C@@H](CCn1cc(CCO[Si](C(C)C)(C(C)C)C(C)C)nn1)[Si](C)(C)c1ccc(OC)cc1 | 0.502 | -0.416 | -0.271 | -2.29 | -2.88 | -0.774 | -0.48 | -1.33 (inactive) | -0.986 | -0.413 | -0.551 | -3.08 (inactive) | -2.88 (inactive) | -1.94 (inactive) | -0.356 | -0.715 (inactive) | -0.275 | -1.15 | -3.03 | -0.406
5 | COCCCNC(=O)[C@@]1(C)c2ccccc2C(=O)N(Cc2cc(F)cc(C(F)(F)F)c2)[C@H]1c1ccc(CO)cc1 | 1.57 | -0.12 | -0.145 | -0.103 | -1.19 | 0.595 | 1.45 | -1.65 (inactive) | -0.738 | -0.196 | 0.851 | 1.65 (inactive) | -0.351 (inactive) | 0.459 (inactive) | 2.32 | 0.985 (inactive) | 0.584 | -1.44 | -1.22 | -0.293
6 | C=CCN1C(=O)[C@@]2(O[C@@H](CCn3cc(CCO)nn3)[C@H]([Si](C)(C)c3ccc(OC)cc3)[C@H]2C)c2cc(NC(=O)c3ccc(OC)cc3)ccc21 | -0.0186 | 0.463 | -0.0493 | 0.051 | 0.0039 | 0.457 | 0.672 | -2.22 (inactive) | 0.309 | -0.0994 | 1.49 | -0.0986 (inactive) | -1.27 (inactive) | -0.738 (inactive) | 0.674 | 1.31 (inactive) | -0.0985 | 1.04 | 0.742 | -0.0895
7 | CCOC(=O)C[C@H]1[C@H](OC(=O)c2cc3ccccc3oc2=O)[C@@H](NC(=O)c2ccccc2)c2cc(OCCCO)ccc2N1C(=O)Cc1ccc(OC)cc1 | -0.297 | 0.682 | -0.038 | 0.575 | 0.81 | 0.147 | -0.1 | -0.265 (inactive) | 0.514 | 0.0302 | -0.0867 | -0.196 (inactive) | -1.08 (inactive) | -0.846 (inactive) | 0.239 | 2.9 (inactive) | -0.0069 | 0.908 | 0.665 | -0.113
8 | COCCOC(=O)N1C(=O)[C@@]2(c3cc(C#CC4(O)CCCCCC4)ccc31)[C@H](C(=O)NC[C@H](O)c1ccccc1)[C@H]1C(=O)O[C@H](c3ccccc3)[C@H](c3ccccc3)N1[C@@H]2c1ccccc1OCCO | -0.0213 | 0.621 | -0.0628 | 0.695 | 1.03 | 1.29 | 1.23 | 0.153 (inactive) | 0.627 | 0.0044 | 1.55 | 2.64 (inactive) | 0.623 (inactive) | 6.84 (inactive) | 2.69 | 1.97 (inactive) | 0.101 | 1.3 | 1.04 | 0.0343
9 | C=C(CCCC)/C(=C/C[C@H](OC(=O)c1ccncc1)c1ccc(CO)o1)c1cnc2ccccc2c1 | -0.408 | 0.536 | -0.0332 | 0.941 | 1.41 | -0.185 | 1.04 | -0.587 (inactive) | 0.761 | 0.265 | 1.56 | 3.23 (inactive) | -1.99 (inactive) | -0.516 (inactive) | 1.89 | 0.74 (inactive) | -0.0102 | 1.19 | 1.09 | 0.0221
10 | O=c1n(-c2ccccc2)c(=O)n2n1CC(COc1ccccc1)=C1[C@@H](CCc3ccccc3)OB(O)C[C@@H]12 | -0.62 | -0.128 | -0.031 | 0.96 | 0.893 | 0.97 | 0.706 | -4.24 (inactive) | 0.642 | 0.0524 | 1.42 | 0.173 (inactive) | -3.03 (inactive) | -1.44 (inactive) | 1.39 | 1.92 (inactive) | -0.133 | 0.814 | 1.03 | 0.0209
